# Reference: PubChem BioAssay (NCI)
# This is part of a sample that, as a whole, favours compounds with a hit. Of some 83,000 tested, about 20% had one in any assay.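 Results are percent growth after 48 hours of single-concentration exposure. 100 means growth as in untreated cells, lower positive values show inhibition; negative values down to -100 show cell death.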 Unmarked numbers belong to inactive results. Calls of active or inactive are those of the source. How the source made its calls: active means growth percent below 10; inactive means the rest.
# Test system: UACC-257 melanoma
# Test: NCI-60 one-dose screen, 48 h (100 = growth as untreated, 0 = no growth, -100 = all killed)
# Conditions: 10 µM unless noted
row,Structure (SMILES),growth
1,COc1ccc(/C(=C\c2cc(OC)c(OC)c(OC)c2)C(=O)N2CCNCC2)cc1,91.3%
2,O=c1c2sc3ncc(Cl)cc3c2nnn1-c1cccc(Cl)c1,112%
3,F,0.483% [6.87 mM] (active)
4,CC1=C(C(=O)Nc2ccc(F)cc2)C(c2ccc(C)cc2)C2=C(CC(C)(C)CC2=O)N1 (stereo unspecified),98.5%
5,CC[C@H](Nc1nc(N)nc(C2CC2)c1C#N)c1nc2cccc(NCc3ccc(C(=O)NO)cc3)c2c(=O)n1-c1ccccc1,-2.7% (active)
6,CC(C)N1CCN(c2ccncc2S(=O)(=O)N2CCN(C)CC2)CC1,102%
7,c1ccc(C(CC2=NCCCN2)c2ccccc2)cc1,97.7%
8,Clc1ccc2c(c1)-c1ccccc1C1=NCCN12,14.2%
9,O=C(C=P(c1ccccc1)(c1ccccc1)c1ccccc1)CCl,-73.5% (active)
10,COc1cc(/C=C/C(=O)c2ccc(NC(=O)CSc3nnc(-c4ccc(Cl)cc4)n3-c3ccccc3)cc2)cc(OC)c1OC,73.6%
11,OC(c1cc2cc(Cl)ccc2c2cc(C(F)(F)F)ccc12)C1CCCCN1 (stereo unspecified),-84% (active)
12,Clc1cc(Br)ccc1-c1ccc(CNCC2CCNCC2)o1,79.6%
13,CN1CCN(Cc2ccc(NC(=O)c3cncc(C#Cc4ncc5cnccn45)c3)cc2C(F)(F)F)CC1,55.3%
14,CC1=C(C(=O)Nc2ccc(F)cc2)C(c2ccc(Cl)cc2)C2=C(CC(C)(C)CC2=O)N1 (stereo unspecified),95.3%
15,CCOC(=O)c1ccc(N(CCC(=O)O)C(C)=O)cc1,98.2%
16,O=c1[nH]c2cc(Cl)c(Cl)cc2o1,114%
17,CC(COC(=O)c1ccccc1)N1CC2CCC(C1)O2 (stereo unspecified),92.7%
18,CC[C@H](Nc1nc(C)nc(N)c1C#N)c1nc2cccc(NCc3ccc(C(=O)NO)cc3)c2c(=O)n1-c1ccccc1,-3.98% (active)
19,Cc1cc(NC(=O)C2c3ccccc3C(=O)N(CC(C)C)C2c2cccs2)no1 (stereo unspecified),-8.81% (active)

row,Structure (SMILES),growth
1,Clc1ccc2c(c1)-n1cccc1C(c1ccc3ccccc3c1)=NC2,100%
2,CCC1CCc2nc3sc(C(=O)Nc4cccc(F)c4)c(N)c3cc2C1 (stereo unspecified),49.5%
3,CCn1c(CN2CCN(Cc3ccccc3)CC2)nc2cc(NC(=O)c3cccs3)ccc21,-80.1% (active)
4,CCN(CC)CCCNc1cccc2c(C)cc(OC)nc12,98.9%
5,COc1ccc(-c2cn(-c3cccc(C(=O)/C=C/c4ccc(O)c(OC)c4)c3)c(=O)[nH]2)cc1,40.3%
6,COc1ccc(/C=c2\c(=O)n(-c3ccccc3)c3nn4c(n23)=NNC42CCCCC2)cc1,111%
7,CCNC(=S)N(Cc1ccccc1)Cc1ccccc1,98.7%
8,CCCCCCCCCCCCCCCc1cc(O)ccc1[N+](=O)[O-],87.3%
9,COC1=CC(c2ccc[nH]2)=N/C1=C\c1[nH]c(C)c(C(=O)CCCCCCCCC(=O)O[C@H]2CC[C@H]3C4CCc5cc(O)ccc5C4CC[C@]23C)c1C (stereo partly specified),49.2%
10,CCc1oc2ccccc2c1C(=O)c1cc(I)c(O)c(I)c1,70.7%
11,Cc1ccc(N=CNN=C(N)N)cc1,97.4%
12,CCCCN(CCCC)CCCN=c1nc2c(c(N)n1-c1ccccc1)c(=S)n(-c1ccccc1)c(=S)n2-c1ccccc1,-73.1% (active)
13,[Ag].[Ag].[NH-]S(=O)(=O)c1ccc(N=Nc2cc(N=Nc3ccc(S([NH-])(=O)=O)cc3)c3c(NC(=O)C(Cl)Cl)cccc3c2OC(=O)C(Cl)Cl)cc1.[c-]1nccs1.[c-]1nccs1,82.4%
14,COc1cc(NCCCCC(C)N)c2nccc(C)c2c1 (stereo unspecified),107%
15,COC(=O)C(C)NC1=C(Cl)C(=O)C(NC(C)C(=O)OC)=C(Cl)C1=O (stereo unspecified),86.4%
16,COc1cc2nccc(Oc3ccc(NC(=O)C4(C(=O)Nc5ccc(F)cc5)CC4)cc3)c2cc1OC(=O)c1ccc(N)cc1,33.5%
17,O=C(NO)c1ccc(NCc2csc3ccccc23)cc1,70.2%
18,COc1ccc2[nH]c(O)c(/C=c3/ccc4c(c3)N=C(c3ccc(F)cc3)N=4)c2c1,82.5%
19,CCN(CC)CCCC(C)N/C(c1cccc(OC)c1)=c1\c(=O)[nH]n(-c2c3ccccc3nc3ccccc23)c(=O)\c1=C(/NC(C)CCCN(CC)CC)c1cccc(OC)c1 (stereo unspecified),-95.5% (active)

# Test system: M14 melanoma
# Test: as above
# Conditions: 10 µM unless noted
row,Structure (SMILES),growth
1,COc1ccc(/C(=C\c2cc(OC)c(OC)c(OC)c2)C(=O)N2CCNCC2)cc1,99%
2,O=c1c2sc3ncc(Cl)cc3c2nnn1-c1cccc(Cl)c1,85.1%
3,F,-23.4% [6.87 mM] (active)
4,CC1=C(C(=O)Nc2ccc(F)cc2)C(c2ccc(C)cc2)C2=C(CC(C)(C)CC2=O)N1 (stereo unspecified),101%
5,CC[C@H](Nc1nc(N)nc(C2CC2)c1C#N)c1nc2cccc(NCc3ccc(C(=O)NO)cc3)c2c(=O)n1-c1ccccc1,-18.6% (active)
6,CC(C)N1CCN(c2ccncc2S(=O)(=O)N2CCN(C)CC2)CC1,99.5%
7,c1ccc(C(CC2=NCCCN2)c2ccccc2)cc1,92.5%
8,Clc1ccc2c(c1)-c1ccccc1C1=NCCN12,37.8%
9,O=C(C=P(c1ccccc1)(c1ccccc1)c1ccccc1)CCl,-61.5% (active)
10,COc1cc(/C=C/C(=O)c2ccc(NC(=O)CSc3nnc(-c4ccc(Cl)cc4)n3-c3ccccc3)cc2)cc(OC)c1OC,76.1%
11,OC(c1cc2cc(Cl)ccc2c2cc(C(F)(F)F)ccc12)C1CCCCN1 (stereo unspecified),-72% (active)
12,Clc1cc(Br)ccc1-c1ccc(CNCC2CCNCC2)o1,55.2%
13,CN1CCN(Cc2ccc(NC(=O)c3cncc(C#Cc4ncc5cnccn45)c3)cc2C(F)(F)F)CC1,9.27% (active)
14,CC1=C(C(=O)Nc2ccc(F)cc2)C(c2ccc(Cl)cc2)C2=C(CC(C)(C)CC2=O)N1 (stereo unspecified),98.5%
15,CCOC(=O)c1ccc(N(CCC(=O)O)C(C)=O)cc1,105%
16,O=c1[nH]c2cc(Cl)c(Cl)cc2o1,105%
17,CC(COC(=O)c1ccccc1)N1CC2CCC(C1)O2 (stereo unspecified),99.3%
18,CC[C@H](Nc1nc(C)nc(N)c1C#N)c1nc2cccc(NCc3ccc(C(=O)NO)cc3)c2c(=O)n1-c1ccccc1,8.71% (active)
19,Cc1cc(NC(=O)C2c3ccccc3C(=O)N(CC(C)C)C2c2cccs2)no1 (stereo unspecified),1% (active)

row,Structure (SMILES),growth
1,Clc1ccc2c(c1)-n1cccc1C(c1ccc3ccccc3c1)=NC2,87.8%
2,CCC1CCc2nc3sc(C(=O)Nc4cccc(F)c4)c(N)c3cc2C1 (stereo unspecified),47.5%
3,CCn1c(CN2CCN(Cc3ccccc3)CC2)nc2cc(NC(=O)c3cccs3)ccc21,-64.6% (active)
4,CCN(CC)CCCNc1cccc2c(C)cc(OC)nc12,93.2%
5,COc1ccc(-c2cn(-c3cccc(C(=O)/C=C/c4ccc(O)c(OC)c4)c3)c(=O)[nH]2)cc1,51%
6,COc1ccc(/C=c2\c(=O)n(-c3ccccc3)c3nn4c(n23)=NNC42CCCCC2)cc1,102%
7,CCNC(=S)N(Cc1ccccc1)Cc1ccccc1,108%
8,CCCCCCCCCCCCCCCc1cc(O)ccc1[N+](=O)[O-],93.1%
9,COC1=CC(c2ccc[nH]2)=N/C1=C\c1[nH]c(C)c(C(=O)CCCCCCCCC(=O)O[C@H]2CC[C@H]3C4CCc5cc(O)ccc5C4CC[C@]23C)c1C (stereo partly specified),-35.7% (active)
10,CCc1oc2ccccc2c1C(=O)c1cc(I)c(O)c(I)c1,16.2%
11,Cc1ccc(N=CNN=C(N)N)cc1,103%
12,CCCCN(CCCC)CCCN=c1nc2c(c(N)n1-c1ccccc1)c(=S)n(-c1ccccc1)c(=S)n2-c1ccccc1,-86.3% (active)
13,[Ag].[Ag].[NH-]S(=O)(=O)c1ccc(N=Nc2cc(N=Nc3ccc(S([NH-])(=O)=O)cc3)c3c(NC(=O)C(Cl)Cl)cccc3c2OC(=O)C(Cl)Cl)cc1.[c-]1nccs1.[c-]1nccs1,97.4%
14,COc1cc(NCCCCC(C)N)c2nccc(C)c2c1 (stereo unspecified),95.4%
15,COC(=O)C(C)NC1=C(Cl)C(=O)C(NC(C)C(=O)OC)=C(Cl)C1=O (stereo unspecified),103%
16,COc1cc2nccc(Oc3ccc(NC(=O)C4(C(=O)Nc5ccc(F)cc5)CC4)cc3)c2cc1OC(=O)c1ccc(N)cc1,10.8%
17,O=C(NO)c1ccc(NCc2csc3ccccc23)cc1,59.4%
18,COc1ccc2[nH]c(O)c(/C=c3/ccc4c(c3)N=C(c3ccc(F)cc3)N=4)c2c1,68.4%
19,CCN(CC)CCCC(C)N/C(c1cccc(OC)c1)=c1\c(=O)[nH]n(-c2c3ccccc3nc3ccccc23)c(=O)\c1=C(/NC(C)CCCN(CC)CC)c1cccc(OC)c1 (stereo unspecified),-80% (active)
